This is an account of results in paper PMC6925144, “A prospective compound screening contest identified broader inhibitors for Sirtuin 1” (Scientific Reports, 2019).

Whole data set: some 3,200 compounds, median “TSA(without NAD+) / Primary screening (TSA) / delta Tm (K)” near -0.07, cut for the highest 2% near 0.37. What follows is part of a selection rich in the highest values, with near analogues and random picks from the rest.

The target in the experiment is NAD-dependent deacetylase Sirtuin 1 (human, UniProt Q96EB6). Kind of experiment: primary screen, delta tm. To be noted: 10 µM. Further details: single well (n = 1). On the procedure: A total of 3,192 compounds extracted from the proposed lists were first screened by thermal shift assay (TSA), which determined a melting temperature shift (ΔTm) of Sirtuin 1 upon the addition of a test compound at a concentration of 10 µM (n = 1) with primary hit criteria of ΔTm > 0.45 K or ΔTm < −1.5 K. Primary hits (48 compounds) were retested in the same assay at three concentrations (5, 10, 20 µM, n = 4) for hit confirmation and for dose-dependency check. Secondary hits (41 compounds) were checked their selectivity for Sirtuin 1 based on counterscreening on unrelated protein targets (bovine carbonic anhydrase (CA) and recombinant SH2 domain of hABL1 kinase (ABL1)) at three different concentrations (5, 10, 20 µM, n = 4), which yielded 38 hit compounds, hereafter referred to as TSA hits. The TSA screening above was conducted in the absence of NAD+.
Chain of NAD-dependent deacetylase Sirtuin 1 (Q96EB6 2-747 limits assumed): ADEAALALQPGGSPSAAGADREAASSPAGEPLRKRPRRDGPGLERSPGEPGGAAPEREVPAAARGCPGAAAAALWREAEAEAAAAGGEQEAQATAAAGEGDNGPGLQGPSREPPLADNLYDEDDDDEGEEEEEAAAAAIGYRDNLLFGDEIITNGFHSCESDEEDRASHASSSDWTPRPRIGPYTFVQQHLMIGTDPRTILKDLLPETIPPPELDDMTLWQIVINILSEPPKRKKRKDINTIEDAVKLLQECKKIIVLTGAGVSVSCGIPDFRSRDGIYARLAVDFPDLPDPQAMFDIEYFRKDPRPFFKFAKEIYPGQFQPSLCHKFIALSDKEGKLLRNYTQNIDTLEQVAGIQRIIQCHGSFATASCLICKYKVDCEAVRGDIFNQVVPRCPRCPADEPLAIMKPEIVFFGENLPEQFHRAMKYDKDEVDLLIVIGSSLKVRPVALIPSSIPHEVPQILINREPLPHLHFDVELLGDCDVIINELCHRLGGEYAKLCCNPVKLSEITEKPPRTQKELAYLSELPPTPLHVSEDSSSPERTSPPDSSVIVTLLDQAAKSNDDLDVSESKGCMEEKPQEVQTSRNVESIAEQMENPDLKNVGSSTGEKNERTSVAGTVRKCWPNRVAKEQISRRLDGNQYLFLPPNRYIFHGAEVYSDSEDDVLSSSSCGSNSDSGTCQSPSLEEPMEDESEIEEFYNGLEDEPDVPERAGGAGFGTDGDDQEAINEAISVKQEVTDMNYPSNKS
As for `O=C(CCl)c1c(-c2ccccc2)[nH]c2ccccc12`, the “TSA(without NAD+) / Primary screening (TSA) / delta Tm (K)” value is given as -0.04 K.
With `O=C(CCc1c[nH]c2ccccc12)Nc1cccc(S(=O)(=O)NCc2ccco2)c1` the figure was -0.01 K; with `CC1Cc2ccccc2N1c1ncnc2ccsc12` (stereo not shown), 0.07 K; with `CN(c1ccccc1)S(=O)(=O)c1ccc(C(=O)Nc2cccc(S(=O)(=O)N3CCOCC3)c2)cc1`, 0.02 K.
With `CN(c1ccccc1)S(=O)(=O)c1cccc(C(=O)Nc2ccccc2)c1`, the “TSA(without NAD+) / Primary screening (TSA) / delta Tm (K)” value was determined as 0.12 K.
With `O=C(NC1=NCCS1)c1cc(Cl)ccc1O`, the “TSA(without NAD+) / Primary screening (TSA) / delta Tm (K)” value turned out to be -0.05 K.
With `N#Cc1c(Cn2nnc3ccccc3c2=O)cn2ccccc12` the figure was 0.07 K.
For `COc1ccc(N(C)S(=O)(=O)c2cccc(C(=O)Nc3cccc4ccccc34)c2)cc1`, the “TSA(without NAD+) / Primary screening (TSA) / delta Tm (K)” value is reported as -0.13 K.
With `O=C1CCCN1C(=O)Cn1cnc2cc(Cl)ccc2c1=O` the figure was -0.11 K.
The figure for `Cc1sc2ncnc(N3CCC(C(=O)Nc4sc5c(c4C(N)=O)CCCC5)CC3)c2c1C` is 0.16 K; for `c1nc(N2CCNCC2)c2sccc2n1` it is -0.08 K; for `Cc1ccccc1N1C(=O)c2ccc(C(=O)OCC(N)=O)cc2C1=O` it is -0.08 K.
With `COc1ccc(/C=N/c2ccc(C(=O)O)cc2)cc1Br` the figure was 0.07 K.
For the compound `N#CC(C(=O)c1ccc(NS(=O)(=O)c2ccccc2)cc1)c1nc(-c2ccccn2)cs1` (stereo not shown), the “TSA(without NAD+) / Primary screening (TSA) / delta Tm (K)” value is listed as 0.46 K.
For `COC(=O)c1cc(-c2csc(NC(=O)c3cccc(NC(=O)c4cnoc4C)c3)n2)c[nH]1`, the “TSA(without NAD+) / Primary screening (TSA) / delta Tm (K)” value was found to be 0.46 K.
With `CN(Cc1ccccc1)C(=O)NCC1CCN(c2ccncc2)CC1` the figure was -0.02 K; with `O=C(NCC1CCCO1)Nc1ccc(NC(=O)c2ccccn2)cc1` (stereo not shown), 0.07 K.
With `NC(=O)c1ccc(C(=O)OCC(=O)c2cc3ccccc3o2)cc1` the figure was -0.38 K; with `NCC(N)C1CCC1` (stereo not shown), -0.31 K; with `NC(=O)C1CCN(c2nc(CSc3ccccc3)nc3sc4c(c23)CCCC4)CC1`, 1.78 K.
The figure for `Cc1nc(N2CCC(C(N)=O)CC2)c2c3c(sc2n1)CCCC3` is 0.56 K; for `Cc1ccc(N(C)S(=O)(=O)c2cccc(C(=O)Nc3sccc3C(N)=O)c2)cc1` it is 0.17 K.
Turning to `Cc1nc(N2CCC(NC(N)=O)CC2)c2c3c(sc2n1)CCCC3`, the “TSA(without NAD+) / Primary screening (TSA) / delta Tm (K)” value is given as -0.03 K.
As to `Cc1cccc(-n2ccnc2SCC(=O)Nc2ccc(S(=O)(=O)Nc3nccs3)cc2)c1C`, the “TSA(without NAD+) / Primary screening (TSA) / delta Tm (K)” value was determined as 0.08 K.
With `O=C(CCc1ccc2c(c1)OCO2)N1CCc2[nH]c3ccccc3c2C1` the figure was -0.15 K; with `CC(C)(C)c1ccccc1NC(=O)c1ccc(S(=O)(=O)N2CCCC2)cc1`, -0.07 K; with `CC(NC(=O)COC(=O)c1ccc2c(c1)S(=O)(=O)c1ccccc1C2=O)C12CC3CC(CC(C3)C1)C2` (stereo not shown), 0.17 K.
With `Cc1ccc(N(C)S(=O)(=O)c2cccc(C(=O)NNC(=O)CC34CC5CC(CC(C5)C3)C4)c2)cc1` the figure was 0.45 K; with `COc1ccc(CN2C(=O)/C(=C/NNC(=O)CC34CC5CC(CC(C5)C3)C4)c3ccccc3C2=O)cc1`, 0.09 K; with `COc1cc(C(C)=O)ccc1COc1ccc(C(=O)OC(C)C(=O)NC23CC4CC(CC(C4)C2)C3)cc1OC` (stereo not shown), 0.05 K.
Consider `CCN(CC)CCNC(=O)c1ccc(NC(=O)CC2CCCC2)cc1`, for which the “TSA(without NAD+) / Primary screening (TSA) / delta Tm (K)” value is listed as 0.07 K.
The figure for `Cc1nc(-c2ccccn2)[nH]c(=O)c1CC(=O)NCc1cccc(Oc2ccccc2)c1` is 0.09 K.
With `O=C(CCc1c[nH]c2ccccc12)Nc1nnc(-c2ccccc2)o1` the figure was 0.52 K; with `Cc1nc(-c2ccc(CCNC(=O)c3ccc(NC(N)=O)cc3)s2)cs1`, 0.23 K; with `CCCNC(=O)Nc1ccc(OC)cc1`, -0.12 K.
With `Cc1sc2ncnc(N3CCC(C(N)=O)CC3)c2c1C` the figure was -0.11 K; with `Cc1ccc(NC(=O)CN2CCN(C(=O)c3ccc(-c4ccc(Cl)cc4)o3)CC2)cc1`, 0.08 K; with `O=C1NC(=S)NC(=O)C1=NNc1c(F)cccc1F`, -0.08 K.
For the compound `Cc1ccc(NC(=O)NCCc2cccc(O)c2)cc1NC(=O)NCCc1cccc(O)c1`, the “TSA(without NAD+) / Primary screening (TSA) / delta Tm (K)” value was 0.38 K.
The figure for `COc1ccc(N(C)S(=O)(=O)c2cccc(C(=O)Nc3cccc(C#N)c3)c2)cc1` is 0.22 K; for `COc1ccccc1NC(=O)c1ccc(NC(=O)COC(=O)C23CC4CC(CC(C4)C2)C3)cc1` it is 0.42 K; for `NC(=O)c1ncn(-c2ccncc2)c1N` it is -0.02 K.
With `Cc1nnc(CNC(=O)c2cc(-c3ccccc3)nc3c(C(N)=O)ncn23)s1` the figure was -0.04 K; with `Cc1sc2nc(CSc3ccccc3)nc(N3CCCC(C(N)=O)C3)c2c1C` (stereo not shown), -0.12 K.
The figure for `NC(=O)C1CCN(c2ncnc3sc4c(c23)CCCCC4)CC1` is 0.36 K; for `Cc1ccc(C(=O)Nc2nc3ccc(NS(=O)(=O)c4ccc5c(c4)CCC(=O)N5)cc3s2)s1` it is 0.66 K; for `NC(=O)C1CCN(C(=O)c2ccc3[nH]c4c(c3c2)CCCC4)CC1` it is 0.17 K.
For `N#C/C(=C\c1[nH]c2ccccc2c1Cl)C(N)=O`, the “TSA(without NAD+) / Primary screening (TSA) / delta Tm (K)” value is reported as -0.13 K.
Regarding `Cc1ccc(C23CC4CC(CC(C(=O)OCC(=O)Nc5ccc(S(N)(=O)=O)cc5)(C4)C2)C3)cc1`, the “TSA(without NAD+) / Primary screening (TSA) / delta Tm (K)” value came to 0.32 K.
